Substitutions are numbered along the chain they refer to.

The values that follow come from article PMC11006913.

The first test addresses T1, SIX6 (Homo sapiens, UniProt O95475 114-200, L167I).
T1 sequence: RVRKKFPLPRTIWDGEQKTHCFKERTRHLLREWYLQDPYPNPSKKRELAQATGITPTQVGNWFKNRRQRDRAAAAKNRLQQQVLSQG
Description: PBM; 200 nM protein, PBS. Particulars: dsDNA, one strand shown.
With CGGTATCA, the binding signal is 11.3 upbm affinity estimate (log intensity, higher = more binding, comparable within an allelic series).

Take AGCGGGCC: the binding signal was 9.04 upbm affinity estimate (log intensity, higher = more binding, comparable within an allelic series).

Turning to GGCCCCGA, the binding signal was 9 upbm affinity estimate (log intensity, higher = more binding, comparable within an allelic series).

Turning to GGCGACCC, the binding signal was 8.98 upbm affinity estimate (log intensity, higher = more binding, comparable within an allelic series).

Take AGGGCCCG: the binding signal is 8.98 upbm affinity estimate (log intensity, higher = more binding, comparable within an allelic series).

For ACGGGCGG, the binding signal is 8.9 upbm affinity estimate (log intensity, higher = more binding, comparable within an allelic series).

For ATGATACC, the binding signal is 11.6 upbm affinity estimate (log intensity, higher = more binding, comparable within an allelic series).

Consider TGATACCA, for which the binding signal was 11.3 upbm affinity estimate (log intensity, higher = more binding, comparable within an allelic series).

As to AGTATATC, the binding signal was 11 upbm affinity estimate (log intensity, higher = more binding, comparable within an allelic series).

For GCCAGTCC, the binding signal was 9.04 upbm affinity estimate (log intensity, higher = more binding, comparable within an allelic series).

Take ATATCCCC: the binding signal is 10.9 upbm affinity estimate (log intensity, higher = more binding, comparable within an allelic series).

For the sequence CCAGTGCG, the binding signal is 8.98 upbm affinity estimate (log intensity, higher = more binding, comparable within an allelic series).

For the sequence GGCGCCCA, the binding signal was 8.76 upbm affinity estimate (log intensity, higher = more binding, comparable within an allelic series).

For the sequence ACCGCGCC, the binding signal is 8.84 upbm affinity estimate (log intensity, higher = more binding, comparable within an allelic series).

With GGCGGACC, the binding signal was 8.97 upbm affinity estimate (log intensity, higher = more binding, comparable within an allelic series).

Turning to CGCAACCG, the binding signal was 9.24 upbm affinity estimate (log intensity, higher = more binding, comparable within an allelic series).

As for AGCTCCGC, the binding signal is 9.05 upbm affinity estimate (log intensity, higher = more binding, comparable within an allelic series).

As for AGTGTATC, the binding signal is 11 upbm affinity estimate (log intensity, higher = more binding, comparable within an allelic series).

Turning to GGCCGGAA, the binding signal is 9.02 upbm affinity estimate (log intensity, higher = more binding, comparable within an allelic series).

As to CGCAGCGC, the binding signal was 9.07 upbm affinity estimate (log intensity, higher = more binding, comparable within an allelic series).

Regarding CCCCGCAG, the binding signal was 9.03 upbm affinity estimate (log intensity, higher = more binding, comparable within an allelic series).

As to CAGTGGCC, the binding signal was 8.99 upbm affinity estimate (log intensity, higher = more binding, comparable within an allelic series).

On to AGGTGGGC, for which the binding signal was 8.98 upbm affinity estimate (log intensity, higher = more binding, comparable within an allelic series).

Consider AGCGGCGC, for which the binding signal was 8.85 upbm affinity estimate (log intensity, higher = more binding, comparable within an allelic series).

Regarding AAGATATC, the binding signal was 11.2 upbm affinity estimate (log intensity, higher = more binding, comparable within an allelic series).

GTATCAAA: the binding signal was 11.4 upbm affinity estimate (log intensity, higher = more binding, comparable within an allelic series).

Take TGTATCAA: the binding signal is 11.2 upbm affinity estimate (log intensity, higher = more binding, comparable within an allelic series).

On to CCGCCAGC, for which the binding signal is 9.01 upbm affinity estimate (log intensity, higher = more binding, comparable within an allelic series).

Consider GCGCTGCC, for which the binding signal was 8.75 upbm affinity estimate (log intensity, higher = more binding, comparable within an allelic series).

Turning to CGTATCAC, the binding signal was 11.2 upbm affinity estimate (log intensity, higher = more binding, comparable within an allelic series).

For the sequence CATGATCA, the binding signal is 10.5 upbm affinity estimate (log intensity, higher = more binding, comparable within an allelic series).

As for ATATACAC, the binding signal is 10.9 upbm affinity estimate (log intensity, higher = more binding, comparable within an allelic series).

For CAGTATCA, the binding signal was 11.2 upbm affinity estimate (log intensity, higher = more binding, comparable within an allelic series).

Take AGTATCAC: the binding signal is 11.3 upbm affinity estimate (log intensity, higher = more binding, comparable within an allelic series).

For GCAGTGGC, the binding signal is 8.87 upbm affinity estimate (log intensity, higher = more binding, comparable within an allelic series).

Consider GATGATAC, for which the binding signal was 11.4 upbm affinity estimate (log intensity, higher = more binding, comparable within an allelic series).

For the sequence GCCGCGGC, the binding signal was 9.02 upbm affinity estimate (log intensity, higher = more binding, comparable within an allelic series).

For the sequence GATATCAC, the binding signal is 11.4 upbm affinity estimate (log intensity, higher = more binding, comparable within an allelic series).

In the case of GTGTATCA, the binding signal was 11.5 upbm affinity estimate (log intensity, higher = more binding, comparable within an allelic series).

On to AGCGGTGG, for which the binding signal is 8.97 upbm affinity estimate (log intensity, higher = more binding, comparable within an allelic series).

The target of the next test is T2, SIX6 (Homo sapiens, UniProt O95475 114-200, L143V).
T2 sequence: T1 sequence with L30V, I54L
Description: PBM; 200 nM protein, PBS. Particulars: dsDNA, one strand shown.
On to CGGTATCA, for which the binding signal is 10.3 upbm affinity estimate (log intensity, higher = more binding, comparable within an allelic series).

For AGCGGGCC, the binding signal is 8.92 upbm affinity estimate (log intensity, higher = more binding, comparable within an allelic series).

On to GGCCCCGA, for which the binding signal is 8.8 upbm affinity estimate (log intensity, higher = more binding, comparable within an allelic series).

With GGCGACCC, the binding signal was 8.85 upbm affinity estimate (log intensity, higher = more binding, comparable within an allelic series).

On to AGGGCCCG, for which the binding signal was 8.79 upbm affinity estimate (log intensity, higher = more binding, comparable within an allelic series).

Turning to ACGGGCGG, the binding signal is 8.8 upbm affinity estimate (log intensity, higher = more binding, comparable within an allelic series).

In the case of ATGATACC, the binding signal was 10.5 upbm affinity estimate (log intensity, higher = more binding, comparable within an allelic series).

TGATACCA: the binding signal was 10.5 upbm affinity estimate (log intensity, higher = more binding, comparable within an allelic series).

For the sequence AGTATATC, the binding signal was 10.3 upbm affinity estimate (log intensity, higher = more binding, comparable within an allelic series).

For GCCAGTCC, the binding signal was 8.92 upbm affinity estimate (log intensity, higher = more binding, comparable within an allelic series).

On to ATATCCCC, for which the binding signal was 10.3 upbm affinity estimate (log intensity, higher = more binding, comparable within an allelic series).

For CCAGTGCG, the binding signal was 8.96 upbm affinity estimate (log intensity, higher = more binding, comparable within an allelic series).

As for GGCGCCCA, the binding signal was 8.78 upbm affinity estimate (log intensity, higher = more binding, comparable within an allelic series).

Regarding ACCGCGCC, the binding signal is 8.82 upbm affinity estimate (log intensity, higher = more binding, comparable within an allelic series).

Turning to GGCGGACC, the binding signal is 8.88 upbm affinity estimate (log intensity, higher = more binding, comparable within an allelic series).

Regarding CGCAACCG, the binding signal is 9.05 upbm affinity estimate (log intensity, higher = more binding, comparable within an allelic series).

Consider AGCTCCGC, for which the binding signal is 8.96 upbm affinity estimate (log intensity, higher = more binding, comparable within an allelic series).

Turning to AGTGTATC, the binding signal is 10.3 upbm affinity estimate (log intensity, higher = more binding, comparable within an allelic series).

For the sequence GGCCGGAA, the binding signal is 8.91 upbm affinity estimate (log intensity, higher = more binding, comparable within an allelic series).

For CGCAGCGC, the binding signal is 8.94 upbm affinity estimate (log intensity, higher = more binding, comparable within an allelic series).

As for CCCCGCAG, the binding signal is 8.85 upbm affinity estimate (log intensity, higher = more binding, comparable within an allelic series).

As to CAGTGGCC, the binding signal is 8.9 upbm affinity estimate (log intensity, higher = more binding, comparable within an allelic series).

With AGGTGGGC, the binding signal was 8.85 upbm affinity estimate (log intensity, higher = more binding, comparable within an allelic series).

In the case of AGCGGCGC, the binding signal was 8.89 upbm affinity estimate (log intensity, higher = more binding, comparable within an allelic series).

For the sequence AAGATATC, the binding signal was 10.4 upbm affinity estimate (log intensity, higher = more binding, comparable within an allelic series).

On to GTATCAAA, for which the binding signal is 10.5 upbm affinity estimate (log intensity, higher = more binding, comparable within an allelic series).

Take TGTATCAA: the binding signal is 10.4 upbm affinity estimate (log intensity, higher = more binding, comparable within an allelic series).

CCGCCAGC: the binding signal is 9.02 upbm affinity estimate (log intensity, higher = more binding, comparable within an allelic series).

In the case of GCGCTGCC, the binding signal was 8.74 upbm affinity estimate (log intensity, higher = more binding, comparable within an allelic series).

With CGTATCAC, the binding signal was 10.3 upbm affinity estimate (log intensity, higher = more binding, comparable within an allelic series).

For CATGATCA, the binding signal is 9.91 upbm affinity estimate (log intensity, higher = more binding, comparable within an allelic series).

Turning to ATATACAC, the binding signal was 10.4 upbm affinity estimate (log intensity, higher = more binding, comparable within an allelic series).

Consider CAGTATCA, for which the binding signal was 10.2 upbm affinity estimate (log intensity, higher = more binding, comparable within an allelic series).

Take AGTATCAC: the binding signal was 10.3 upbm affinity estimate (log intensity, higher = more binding, comparable within an allelic series).

For GCAGTGGC, the binding signal is 8.89 upbm affinity estimate (log intensity, higher = more binding, comparable within an allelic series).

With GATGATAC, the binding signal was 10.4 upbm affinity estimate (log intensity, higher = more binding, comparable within an allelic series).

Turning to GCCGCGGC, the binding signal was 8.88 upbm affinity estimate (log intensity, higher = more binding, comparable within an allelic series).

Consider GATATCAC, for which the binding signal was 10.3 upbm affinity estimate (log intensity, higher = more binding, comparable within an allelic series).

In the case of GTGTATCA, the binding signal was 10.5 upbm affinity estimate (log intensity, higher = more binding, comparable within an allelic series).

For the sequence AGCGGTGG, the binding signal was 8.89 upbm affinity estimate (log intensity, higher = more binding, comparable within an allelic series).
